Compound activity (PubChem)
USP30 inh = inhibitors of human USP30 deubiquitinase | 5.3% of 47,000 active | Ubiquitin carboxyl-terminal hydrolase 30 (Homo sapiens), Q70CQ3 | AID 1645860, 2021 | inhibition, % at 25 µM | purified USP30, Ub-rhodamine cleavage fluorescence
USP17 block = inhibitors of human USP17 deubiquitinase; Ubiquitin carboxyl-terminal hydrolase 17-like protein 5 (Homo sapiens), A8MUK1; AID 1645855, 2021; inhibition, % at 50 µM; purified USP17, Ub-rhodamine cleavage fluorescence, 3 h; 6.5% of 47,000 active
USP28 inh = inhibitors of human USP28 deubiquitinase; AID 1645857, 2021; inhibition, % at 25 µM; purified USP28, Ub-rhodamine cleavage fluorescence, 30 min; Ubiquitin carboxyl-terminal hydrolase 28 (Homo sapiens), Q96RU2; 3% of 47,000 active
Target sequence (Q96RU2 whole entry, looked up): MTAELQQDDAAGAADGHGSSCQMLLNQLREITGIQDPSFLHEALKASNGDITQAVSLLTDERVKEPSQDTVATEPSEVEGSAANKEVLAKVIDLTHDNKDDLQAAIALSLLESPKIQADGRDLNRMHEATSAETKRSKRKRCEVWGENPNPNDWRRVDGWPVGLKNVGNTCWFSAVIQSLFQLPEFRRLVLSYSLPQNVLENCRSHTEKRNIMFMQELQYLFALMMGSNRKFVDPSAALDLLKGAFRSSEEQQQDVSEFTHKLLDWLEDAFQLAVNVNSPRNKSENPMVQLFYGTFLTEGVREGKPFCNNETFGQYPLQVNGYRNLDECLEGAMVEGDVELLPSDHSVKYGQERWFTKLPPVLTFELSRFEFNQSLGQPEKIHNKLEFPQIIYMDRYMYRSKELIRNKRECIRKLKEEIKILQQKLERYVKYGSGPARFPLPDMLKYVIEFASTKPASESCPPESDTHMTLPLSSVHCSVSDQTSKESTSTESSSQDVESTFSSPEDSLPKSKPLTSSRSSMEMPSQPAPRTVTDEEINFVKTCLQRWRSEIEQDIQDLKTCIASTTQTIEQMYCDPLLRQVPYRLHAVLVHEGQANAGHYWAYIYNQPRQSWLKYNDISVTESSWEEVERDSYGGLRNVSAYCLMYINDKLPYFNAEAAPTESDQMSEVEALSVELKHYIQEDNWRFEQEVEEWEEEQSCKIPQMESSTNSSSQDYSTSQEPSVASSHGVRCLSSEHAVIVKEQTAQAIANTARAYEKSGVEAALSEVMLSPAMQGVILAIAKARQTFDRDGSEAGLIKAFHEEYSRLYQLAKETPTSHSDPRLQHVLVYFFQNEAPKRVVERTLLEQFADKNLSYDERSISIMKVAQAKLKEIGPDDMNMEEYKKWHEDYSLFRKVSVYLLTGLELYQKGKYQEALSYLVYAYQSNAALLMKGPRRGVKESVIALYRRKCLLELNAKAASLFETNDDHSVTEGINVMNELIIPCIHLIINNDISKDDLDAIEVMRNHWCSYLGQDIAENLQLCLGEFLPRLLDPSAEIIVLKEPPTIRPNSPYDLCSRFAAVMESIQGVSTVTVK
USP10 inh = inhibitors of human USP10 deubiquitinase; Ubiquitin carboxyl-terminal hydrolase 10 (Homo sapiens), Q14694; purified USP10, Ub-rhodamine fluorescence, 60 min; inhibition, % at 20 µM; 1.1% of 47,000 active; AID 1645856, 2021
USP8 block = inhibitors of human USP8 deubiquitinase; Ubiquitin carboxyl-terminal hydrolase 8 (Homo sapiens), P40818; purified USP8, Ub-rhodamine cleavage fluorescence, 30 min; inhibition, % at 20 µM; 4.2% of 47,000 active; AID 1645853, 2021
Of the large screens only hits and unclear results are named; the others gave an inactive call. Hits are enriched below; roughly 14% of the tested compounds scored in any of these assays. No stated cut-off is given here; in the data, active means inhibition above about 30%; inactive means the rest.

O=C(CCC(=O)N1CCC(C(=O)N2CCCCC2)CC1)Nc1ccc(Oc2ccccc2)cc1	none
Cc1ccc(NC(=O)CN2c3ccccc3S(=O)(=O)c3ccccc32)c(C)c1	none
O=C(COc1ccccc1-c1nnc(-c2ccccc2)o1)Nc1ccc(F)cc1F	USP30 inh 34.8, USP17 block 84.4, USP8 block 32.3
Cc1c(OCC(=O)NCc2ccccc2Cl)ccc2c3c(c(=O)oc12)CCC3	USP8 block 52
Cc1ccc2c(=O)c(C(=O)Nc3ccccc3)cn(CC(=O)NC3CCCCC3)c2n1	USP17 block 56
CCOC(=O)CSc1cc(CS(=O)c2ccc(Cl)cc2)nc(-c2ccccc2)n1 (configuration not stated)	USP30 inh 41
O=C(Nc1ccccc1Cl)c1csc(Cc2c(Cl)cccc2Cl)n1	USP30 inh 48, USP17 block 37
COc1cccc(-c2cc(C(=O)Nc3cc(C)n(Cc4ccc(Cl)cc4)n3)no2)c1	USP30 inh 75, USP8 block 38
Cc1ccc(-c2ncc(C(=O)Nc3ccc(F)cc3)c(-c3ccncc3)n2)cc1	USP8 block 48
Cc1cccc(N2C(=O)/C(=C\c3ccc4c(c3)OCCO4)c3ccccc3C2=O)c1	USP17 block 55, USP8 block 88
O=C(COc1ccccc1F)N1CCSc2ccc(Cl)cc21	USP30 inh 34, USP17 block 32, USP28 inh 41
c1ccc(-c2cnc(CSc3nc4ccccc4[nH]3)o2)cc1	none
O=C(COc1ccccc1-c1nnc(-c2ccccc2)o1)NCCc1ccco1	USP17 block 34.6, USP8 block 86.1
Cc1ccc(NC(=O)Nc2ccc(C)n(CC(=O)Nc3cc(C)ccc3C)c2=O)cc1	USP30 inh 65, USP17 block 54, USP28 inh 30, USP10 inh 39, USP8 block 70
Cc1c(C(=O)N(Cc2cccc(Cl)c2)C2CCS(=O)(=O)C2)oc2ccccc12 (configuration not stated)	none
O=c1c2[nH]c3ccccc3c2ncn1Cc1cccnc1	none
CCCCn1cnc2c3cc(F)ccc3n(C)c2c1=O	USP30 inh 65, USP17 block 65
O=C1C/C(=C\c2ccc3c(c2)OCO3)Cc2ccccc21	USP28 inh 30
O=C1NCCCCCN1C(=O)c1ccccc1	none
Brc1ccc(-c2cn3c4ccccc4n(CCN4CCCCC4)c3n2)cc1	USP8 block 48
Cc1ccc(OCc2nc(CC(=O)Nc3cccc(F)c3)cs2)cc1	none
O=C(Nc1ccccc1)N1CCn2c(nnc2C2CCNCC2)C1	none
Cc1cc(-c2noc(-c3ccoc3C)n2)c2ccccc2n1	USP8 block 37
Cc1ccc(OCCNC(=O)c2cc(=O)[nH]c3ccccc23)cc1	USP17 block 43
CC(=O)c1ccc(NC(=O)C(C)N2CCC(Cc3ccccc3)CC2)cc1 (configuration not stated)	none
CCOc1ccc(S(=O)(=O)Nc2ccc[nH]c2=O)cc1	USP17 block 87
O=C(CC(NCc1ccco1)C(=O)O)Nc1ccccc1Cl (configuration not stated)	none
O=C(CSc1ccc(-c2ccncc2)nn1)Nc1ccc(Cl)cc1	USP17 block 31.8
Cc1ccc2[nH]cc(S(=O)(=O)c3cc(F)cc(F)c3)c(=O)c2c1	USP8 block 98
Cc1ccc(OCC2Cn3c(nc4c3c(=O)[nH]c(=O)n4C)O2)cc1C (configuration not stated)	USP17 block 66.0 (no result: USP30 inh, USP28 inh)
CCCCNC(=O)c1cc(-c2ccc(C)cc2)n(C2CCS(=O)(=O)C2)n1 (configuration not stated)	none (no result: USP30 inh, USP28 inh)
O=C(Cc1ccccc1)NCCc1ccccc1	none
COc1ccc2c(c1)C(=O)C/C(=C\c1ccc(Cl)cc1)C2	none
CC(C)(C)N=C1Nc2ccccc2NC12CCCN(C(=O)c1cccnc1)C2 (configuration not stated)	none (no result: USP17 block)
CCOC(=O)c1ccc2nc(NC(=O)Cc3cccc4ccccc34)sc2c1	USP30 inh 36
O=C(c1cc(C2CC2)[nH]n1)N1CCN(CCOc2ccc(Cl)cc2)CC1	none
Cc1cc(C(=O)Nc2cnc(N3CCCCCC3)nc2)no1	none
COc1ccc(Nc2nc3c(S(=O)(=O)c4ccc(C)cc4)nnn3c3ccsc23)c(OC)c1	USP30 inh 67, USP10 inh 38
O=C(NCC(=O)N1CCC2(CC1)NCCc1[nH]cnc12)c1ccco1	none
